# Source: PubChem BioAssay (several laboratories)
# Sampled rows, rich in hits. Any-hit rate of the full collection: about 0.42%.
# CatB block = human cathepsin B inhibitors, primary screen, biochemical, fluorogenic substrate | P07858 | purified cathepsin B, fluorescence | inhibition, %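 (tested at 10 µM)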 | hit rate 0.1% among 63,000; in the data active means inhibition above about 21%;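 further: 0% = enzyme with no compound and 100% = no enzyme blank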
# CatL inh = inhibitors of human cathepsin L, biochemical | AID 460, 2006 | Procathepsin L (Homo sapiens), P07711 | purified cathepsin L, fluorogenic substrate, fluorescence | inhibition, %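 (tested at 10 µM)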 | hit rate 0.17% among 58,000; in the data active means inhibition above about 45%;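 further: 0% = enzyme with no compound and 100% = no enzyme blank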
# Target sequence (P07711 114-288 limits assumed): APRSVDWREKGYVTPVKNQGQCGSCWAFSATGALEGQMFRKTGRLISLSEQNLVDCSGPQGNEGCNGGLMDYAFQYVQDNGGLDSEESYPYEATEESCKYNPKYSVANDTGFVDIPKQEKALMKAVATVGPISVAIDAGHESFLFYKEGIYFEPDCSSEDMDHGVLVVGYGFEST
# Target sequence (P07711 292-333 limits assumed): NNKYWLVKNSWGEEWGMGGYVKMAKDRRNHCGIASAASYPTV
# WNV protease inh = inhibitors of WNV NS2B-NS3 protease, primary screen, biochemical, fluorogenic substrate; AID 577, 2007; z-score (test concentration not listed); fluorogenic substrate Ex360/Em465; hits give low values; hit rate 0.18% among 65,000; in the data active means z-score below about -3
# CatS block = inhibitors of human cathepsin S, biochemical, compound mixtures | P25774 | recombinant cathepsin S, AMC dipeptide fluorescence, pooled mixtures | inhibition, %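 (tested at 5 µM per compound within 10-compound mixtures)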 | hit rate 0.06% among 62,000 | AID 501, 2006; in the data active means inhibition above about 32%, passing the limit was not always enough;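 further: 0% = enzyme without compound and 100% = blank without enzyme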
# Target sequence (P25774 115-331 limits assumed): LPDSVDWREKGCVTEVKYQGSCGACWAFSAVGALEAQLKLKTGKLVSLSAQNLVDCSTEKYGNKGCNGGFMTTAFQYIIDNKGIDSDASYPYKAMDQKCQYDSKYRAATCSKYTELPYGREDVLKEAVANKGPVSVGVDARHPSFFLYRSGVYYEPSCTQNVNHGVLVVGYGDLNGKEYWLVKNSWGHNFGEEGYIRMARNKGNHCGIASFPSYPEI
# CatB mix inh = cathepsin B inhibitors from pooled compounds, primary screen, biochemical, compound mixtures, AMC fluorescence; P07858; Purified cathepsin B, AMC dipeptide fluorescence; inhibition, %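 (ten-compound pools at 5 µM per compound and 50 µM total)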; hit rate 0.06% among 62,000; in the data active means inhibition above about 22%, passing the limit was not always enough;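 further: 0% = enzyme without compound and 100% = no enzyme blank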
# An asterisk follows results filed as active; ? = inconclusive; . = not tested or not shown.
SMILES,CatB block,CatL inh,WNV protease inh,CatS block,CatB mix inh
CN(C1CCCCC1)S(=O)(=O)c1ccc(Cl)c(C(=O)O)c1,7,48*,0.99,17,1
O=C(c1ccco1)N(CCCN1CCOCC1)c1nc(-c2ccc(F)cc2)cs1,-1,-9,-0.93,5,7
O=C(COCc1nc2ccccc2c(=O)[nH]1)NC1CCCC1,-2,.,-0.8,8,2
COC(=O)CSc1nnc(CNc2ccc(OC)cc2)n1C,4,14,-0.28,7,-2
COC(=O)c1[nH]c2ccc(C)cc2c1NC(=O)CN1CCCCC1C (configuration not stated),-6,-5,0.73,-6,3
Cc1ccc2nc(C(O)C(O)c3nc4ccc(C)cc4[nH]3)[nH]c2c1 (configuration not stated),0,62*,0.31,-11,3
Cn1c(C(=O)NCCCN2CCCC2=O)cc2c(=O)n(C)c3ccccc3c21,0,1,-0.05,1,4
CN(C)S(=O)(=O)c1ccc(S(=O)(=O)N(Cc2ccccn2)Cc2ccco2)cc1,-3,21,0.56,14,-6
CCN1CCN(c2cc(C)c3cc(NC(=O)c4cnccn4)ccc3n2)CC1,0,1,0.21,-2,6
CC(C)OC(=O)c1ccc(NC(=O)C2C3CC4OC(=O)C2C4C3)cc1 (configuration not stated),2,-1,1.5,6,2
CC(C)(C)C(=O)Oc1cc(N)n(S(=O)(=O)c2ccccc2)n1,9,18,-0.63,25,7
COC(=O)c1ccccc1NC(=O)CNC(=O)c1ccco1,8,17,0.12,11,2
COc1ccc(N(CC(=O)NC2CCCCC2)S(=O)(=O)c2cccnc2)cc1,2,-1,-0.31,-2,-1
CCOc1ccc(C2CC(=O)NC(SC)=C2C#N)cc1 (configuration not stated),-1,8,0.72,3,1
CCN(CC)S(=O)(=O)c1cc(Br)ccc1OC,4,2,0.45,-5,-2
CSc1nc(C2CC2)cc(-c2cccs2)c1C#N,48*,2,-0.38,2,3
COc1ccc(C(=O)CSc2nnc(-c3ccccc3)o2)cc1,0,6,1.1,-1,-1
Cc1ccc(OCC(=O)Nc2ccc(N3CCCC3)cc2)cc1C,3,61*,-0.81,-5,4
Cc1cc(OC(=O)c2ccccc2)n(CCC#N)n1,8,4,-11*,14,19
CCOC(=O)c1ccccc1NC(=O)CSc1nc2ccccc2n1CC(=O)N1CCCC1,0,19,-0.53,8,5
COc1ccc(S(=O)(=O)n2nc(OC(=O)c3ccccc3Br)cc2N)cc1,3,-8,-4.2*,-22,-2
COc1ccc(S(=O)(=O)n2nc(OC(=O)c3ccco3)cc2N)cc1,78*,14,-7.7*,16,67*
O=C(NCCCN1CCOCC1)c1cc2cc(Cl)cc(Cl)c2oc1=O,2,-3,-0.45,-10,2
CCCOc1ccc(N2CC(C(=O)Nc3ccccc3F)CC2=O)cc1 (configuration not stated),6,25,-0.17,10,3
COCCNC(=O)C(c1cccc(OC)c1)N(C(=O)Cn1nnc2ccccc21)c1cccnc1 (configuration not stated),23*,5,0.97,10,-4
SMILES,CatB block,CatL inh,WNV protease inh,CatS block,CatB mix inh
COc1ccccc1OCC(=O)Nc1oc(-c2ccccc2)c(-c2ccccc2)c1C#N,55*,.,-0.69,4,-3
COc1cc(OC)c(Cl)cc1N,-1,6,-0.39,3,-4
O=C(Oc1cccc(Br)c1)c1cccnc1,4,0,2.4,1,1
CCOC(=O)C(C(=O)OCC)N(C#N)c1nc(SC)nc(N(C)C)n1,27*,78*,2,.,.
CN1C(=O)c2cccc(NC(=O)Cc3ccccc3)c2C1=O,-2,-3,0.8,3,6
Cc1ccc(NC(=O)C2C3CC4OC(=O)C2C4C3)cc1Cl (configuration not stated),-4,-4,-6.4*,-18,-5
COc1ccc(C)cc1-n1nnnc1SCC1CCCCO1 (configuration not stated),-1,-1,0.18,-3,4
COc1ccc(OC)c(NS(=O)(=O)Cc2ccccc2)c1,12,73*,-0.38,7,2
COC(=O)c1ccccc1NC(=O)Cn1c(-c2nonc2N)nc2ccccc21,70*,66*,1.5,.,82*
COc1ccc(C(=O)CSc2nnc(-c3ccc(C)cc3)o2)cc1,0,5,-4.1*,5,3
COc1ccc2nc(/N=C\N(C)C)sc2c1,41*,14,0.2,7,1
CC(=O)Nc1nc2n(n1)C(c1ccc(F)cc1)C=C(c1ccccc1)N2 (configuration not stated),-2,49*,1.3,6,-2
Cn1c(C(=O)N2CCN(Cc3ccccc3)CC2)cc2c(=O)n(C)c3ccccc3c21,-1,18,-0.07,51*,1
CCN1CCN(CNC(=O)c2cnccn2)CC1,3,.,-4.8*,0,-5
Cc1ccc(NC(=O)c2c(-c3c(F)cccc3Cl)noc2C)cc1F,1,4,-1,-1,2
Cc1ccc(CN(C(=O)Cn2nnc3ccccc32)C(C(=O)NCc2ccco2)c2cccs2)cc1 (configuration not stated),4,6,0.56,12,23*
C=CCSC1=C(C#N)C(c2ccc(OCC)cc2)CC(=O)N1 (configuration not stated),2,102*,0.35,?,-4
COc1cccc(C(=O)Nc2cc(=O)n(C)c(=O)n2C)c1,3,7,-0.23,0,0
COc1ccc(-c2nnc3ccc(SCC(=O)N4CCN(c5ccccc5)CC4)nn23)cc1OC,4,9,0.88,-3,0
COc1ccc(OC)c(-n2nnnc2SCC(=O)NCc2ccc3c(c2)OCO3)c1,4,3,-0.61,-21,2
CCN1CCN(C(=O)C2c3cc(OC)c(OC)cc3C(=O)N3CCc4ccccc4C23)CC1 (configuration not stated),2,10,-3.2*,-5,2
O=C1c2ccccc2C(O)(Cc2ccccc2)N1C1CCCCC1 (configuration not stated),9,104*,-0.37,-1,3
CCSc1nnc(NC(=O)C(C)(C(F)(F)F)C(F)(F)F)s1,-1,4,0.46,.,.
